# Laboratory results: the supplement of paper PMC10849652
# About 7,900 targets were measured; listed, in parts, are those with a hit and a random draw of the rest. About 0.6% of all pairs of compound and target were hits. Values without a mark were called inactive.
# Tests used:
# Assay in all cases: log2 fold change, soluble protein after heating vs DMSO (PISA); higher = thermal stabilisation; K562 cells, 10 uM, 30 min; active = over 0.2 and 3.5 SD of the protein, either way, in both replicates (recomputed)
# saracatinib = compound: CN1CCN(CCOc2cc(OC3CCOCC3)c3c(Nc4c(Cl)ccc5c4OCO5)ncnc3c2)CC1 [saracatinib]
# Outline: (§1)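 For each measurement, 10 μM compound was applied for 30 min to K562 cells at 2×10^6 cells/mL. Aliquots were heated for 3 min across 48°C-58°C, pooled, and extracted in PBS with 0.5% NP-40 at 4°C; the supernatant after 21,000xg for 90 min was soluble protein. This was quantified by TMTpro 16plex LC-MS/MS with channel sums equalised, and thermal stability was reported relative to control samples from duplicates, on a log2 fold-change scale.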
# sotrastaurin = compound: CN1CCN(c2nc(C3=C(c4c[nH]c5ccccc45)C(=O)NC3=O)c3ccccc3n2)CC1 [sotrastaurin]
# Outline: as §1
# alvocidib = compound: CN1CC[C@H](c2c(O)cc(O)c3c(=O)cc(-c4ccccc4Cl)oc23)[C@H](O)C1 [alvocidib]
# Outline: as §1
# Tubastatin A = compound: CN1CCc2c(c3ccccc3n2Cc2ccc(C(=O)NO)cc2)C1 [Tubastatin A]
# Outline: as §1
# [1] = compound: CNC(=O)C1=CC=CC=C1NC2=NC(=NC=C2Cl)NC3=C(C=C(C=C3)N4CCOCC4)OC
# Outline: as §1
# defactinib = compound: CNC(=O)c1ccc(Nc2ncc(C(F)(F)F)c(NCc3nccnc3N(C)S(C)(=O)=O)n2)cc1 [defactinib]
# Outline: as §1
# rucaparib = compound: CNCc1ccc(-c2[nH]c3cc(F)cc4c3c2CCNC4=O)cc1 [rucaparib]
# Outline: as §1
# [2] = compound: CNc1nc(-c2ccc3c(N)n[nH]c3c2)cc(N2C[C@@H](C(=O)NC3CCCCC3)CC[C@H]2C)n1
# Outline: as §1
# encorafenib = compound: COC(=O)N[C@@H](C)CNc1nccc(-c2cn(C(C)C)nc2-c2cc(Cl)cc(NS(C)(=O)=O)c2F)n1 [encorafenib]
# Outline: as §1
# [3] = compound: COC(=O)[C@H](CCSC)NC(=O)C1=C(C=C(C=C1)NC[C@H](CS)N)C2=CC=CC=C2
# Outline: as §1
# [4] = compound: COC1=CC=C(C=C1)CN2C=CC3=C2C=C(C=C3)C(=O)NO
# Outline: as §1
# filanesib = compound: CON(C)C(=O)N1N=C(c2cc(F)ccc2F)S[C@@]1(CCCN)c1ccccc1 [filanesib]
# Outline: as §1
# zotarolimus = compound: CO[C@H]1C[C@@H]2CC[C@@H](C)[C@@](O)(O2)C(=O)C(=O)N2CCCC[C@H]2C(=O)O[C@H]([C@H](C)C[C@@H]2CC[C@H](n3cnnn3)[C@H](OC)C2)CC(=O)[C@H](C)/C=C(\C)[C@@H](O)[C@@H](OC)C(=O)[C@H](C)C[C@H](C)/C=C/C=C/C=C/1C [zotarolimus]
# Outline: as §1
# idasanutlin = compound: COc1cc(C(=O)O)ccc1NC(=O)[C@@H]1N[C@@H](CC(C)(C)C)[C@](C#N)(c2ccc(Cl)cc2F)[C@H]1c1cccc(Cl)c1F [idasanutlin]
# Outline: as §1
# alisertib = compound: COc1cc(Nc2ncc3c(n2)-c2ccc(Cl)cc2C(c2c(F)cccc2OC)=NC3)ccc1C(=O)O [alisertib]
# Outline: as §1
# [5] = compound: COc1cc2nc(-c3cc(F)ccc3O)nc(N[C@@H]3CNC[C@H]3C(C)(C)O)c2cc1OC
# Outline: as §1
# gefitinib = compound: COc1cc2ncnc(Nc3ccc(F)c(Cl)c3)c2cc1OCCCN1CCOCC1 [gefitinib]
# Outline: as §1
# [6] = compound: COc1cccc2cc(-c3nc([C@H]4CC[C@H](C(=O)O)CC4)n4ncnc(N)c34)[nH]c12
# Outline: as §1
# lapatinib = compound: CS(=O)(=O)CCNCc1ccc(-c2ccc3ncnc(Nc4ccc(OCc5cccc(F)c5)c(Cl)c4)c3c2)o1 [lapatinib]
# Outline: as §1
# pictilisib = compound: CS(=O)(=O)N1CCN(Cc2cc3nc(-c4cccc5[nH]ncc45)nc(N4CCOCC4)c3s2)CC1 [pictilisib]
# Outline: as §1
# Sequence of UniProt P00846 (P00846 whole entry, looked up): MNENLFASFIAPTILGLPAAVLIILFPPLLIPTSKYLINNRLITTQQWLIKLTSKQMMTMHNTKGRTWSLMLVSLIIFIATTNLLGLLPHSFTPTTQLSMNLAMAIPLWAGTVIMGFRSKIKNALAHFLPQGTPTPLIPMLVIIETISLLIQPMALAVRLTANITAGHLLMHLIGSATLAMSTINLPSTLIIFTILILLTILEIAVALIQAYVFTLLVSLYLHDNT
# Sequence of UniProt Q8NI08 (Q8NI08 whole entry, looked up): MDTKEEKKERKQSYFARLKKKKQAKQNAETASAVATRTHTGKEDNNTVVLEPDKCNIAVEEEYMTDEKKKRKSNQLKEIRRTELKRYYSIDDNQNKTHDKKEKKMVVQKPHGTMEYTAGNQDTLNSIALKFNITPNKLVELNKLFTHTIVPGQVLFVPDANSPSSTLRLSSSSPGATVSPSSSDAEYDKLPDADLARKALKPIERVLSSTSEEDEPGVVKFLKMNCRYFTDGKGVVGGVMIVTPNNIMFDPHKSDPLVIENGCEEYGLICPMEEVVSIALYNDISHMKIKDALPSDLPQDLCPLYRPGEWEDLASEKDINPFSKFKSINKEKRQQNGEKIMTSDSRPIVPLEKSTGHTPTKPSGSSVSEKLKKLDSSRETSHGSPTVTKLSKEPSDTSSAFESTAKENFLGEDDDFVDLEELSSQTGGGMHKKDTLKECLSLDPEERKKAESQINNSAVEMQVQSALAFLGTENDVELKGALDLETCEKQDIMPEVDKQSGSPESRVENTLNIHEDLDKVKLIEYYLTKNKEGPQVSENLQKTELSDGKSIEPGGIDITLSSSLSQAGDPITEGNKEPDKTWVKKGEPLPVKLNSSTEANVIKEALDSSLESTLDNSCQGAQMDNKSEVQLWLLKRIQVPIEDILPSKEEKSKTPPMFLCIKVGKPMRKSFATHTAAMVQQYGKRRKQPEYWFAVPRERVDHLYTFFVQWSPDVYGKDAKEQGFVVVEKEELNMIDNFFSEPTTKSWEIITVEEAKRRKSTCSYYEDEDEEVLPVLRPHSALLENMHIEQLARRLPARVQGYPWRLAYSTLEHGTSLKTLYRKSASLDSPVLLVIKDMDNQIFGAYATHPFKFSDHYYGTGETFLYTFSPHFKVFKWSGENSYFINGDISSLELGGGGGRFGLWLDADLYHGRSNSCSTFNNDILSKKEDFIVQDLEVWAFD
# Sequence of UniProt P46087 (P46087 whole entry, looked up): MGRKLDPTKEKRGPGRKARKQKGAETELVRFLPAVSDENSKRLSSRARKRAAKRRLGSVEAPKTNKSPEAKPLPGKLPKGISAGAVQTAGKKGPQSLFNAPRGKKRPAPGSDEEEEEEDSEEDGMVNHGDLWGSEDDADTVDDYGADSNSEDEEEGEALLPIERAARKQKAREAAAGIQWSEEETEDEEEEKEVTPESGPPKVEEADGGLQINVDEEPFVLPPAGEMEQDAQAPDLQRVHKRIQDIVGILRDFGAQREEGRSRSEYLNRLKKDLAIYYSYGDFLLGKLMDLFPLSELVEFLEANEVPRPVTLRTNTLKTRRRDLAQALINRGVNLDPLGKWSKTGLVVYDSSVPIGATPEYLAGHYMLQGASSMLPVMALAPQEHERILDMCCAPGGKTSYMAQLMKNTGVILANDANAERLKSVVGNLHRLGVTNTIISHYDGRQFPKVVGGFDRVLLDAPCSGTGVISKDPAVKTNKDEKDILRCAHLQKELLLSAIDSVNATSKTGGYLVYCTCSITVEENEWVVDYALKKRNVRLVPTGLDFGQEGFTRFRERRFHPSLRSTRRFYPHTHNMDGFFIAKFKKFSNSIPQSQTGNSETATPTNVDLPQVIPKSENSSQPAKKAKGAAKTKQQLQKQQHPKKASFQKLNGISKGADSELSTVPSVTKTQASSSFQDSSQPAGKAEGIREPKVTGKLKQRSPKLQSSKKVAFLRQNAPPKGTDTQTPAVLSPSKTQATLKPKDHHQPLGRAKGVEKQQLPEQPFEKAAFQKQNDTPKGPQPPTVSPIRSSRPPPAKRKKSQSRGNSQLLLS
# Sequence of UniProt Q5TFE4 (Q5TFE4 whole entry, looked up): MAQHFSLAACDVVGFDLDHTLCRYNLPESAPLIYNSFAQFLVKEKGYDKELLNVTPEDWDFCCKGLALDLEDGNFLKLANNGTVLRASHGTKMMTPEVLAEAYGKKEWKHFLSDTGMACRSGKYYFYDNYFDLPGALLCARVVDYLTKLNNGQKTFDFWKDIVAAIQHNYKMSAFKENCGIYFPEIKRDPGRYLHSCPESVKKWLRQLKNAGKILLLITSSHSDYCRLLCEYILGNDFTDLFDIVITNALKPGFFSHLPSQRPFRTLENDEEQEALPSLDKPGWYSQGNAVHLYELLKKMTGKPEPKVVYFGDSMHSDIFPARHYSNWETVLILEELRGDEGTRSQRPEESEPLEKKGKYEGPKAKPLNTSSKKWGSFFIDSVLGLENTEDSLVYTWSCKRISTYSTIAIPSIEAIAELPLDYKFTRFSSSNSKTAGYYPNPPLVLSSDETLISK
# Sequence of UniProt Q9NXX6 (Q9NXX6 whole entry, looked up): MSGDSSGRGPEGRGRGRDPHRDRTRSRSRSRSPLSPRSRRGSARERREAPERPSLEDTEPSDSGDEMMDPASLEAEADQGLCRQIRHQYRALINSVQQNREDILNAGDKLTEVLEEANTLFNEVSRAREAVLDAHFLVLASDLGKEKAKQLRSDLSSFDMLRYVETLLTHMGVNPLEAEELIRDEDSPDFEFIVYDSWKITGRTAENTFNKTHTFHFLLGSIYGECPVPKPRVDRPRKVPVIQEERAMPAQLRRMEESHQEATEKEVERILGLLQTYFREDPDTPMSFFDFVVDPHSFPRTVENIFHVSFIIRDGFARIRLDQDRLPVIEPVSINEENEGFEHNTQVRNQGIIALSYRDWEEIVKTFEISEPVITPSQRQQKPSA
# Sequence of UniProt P30419 (P30419 whole entry, looked up): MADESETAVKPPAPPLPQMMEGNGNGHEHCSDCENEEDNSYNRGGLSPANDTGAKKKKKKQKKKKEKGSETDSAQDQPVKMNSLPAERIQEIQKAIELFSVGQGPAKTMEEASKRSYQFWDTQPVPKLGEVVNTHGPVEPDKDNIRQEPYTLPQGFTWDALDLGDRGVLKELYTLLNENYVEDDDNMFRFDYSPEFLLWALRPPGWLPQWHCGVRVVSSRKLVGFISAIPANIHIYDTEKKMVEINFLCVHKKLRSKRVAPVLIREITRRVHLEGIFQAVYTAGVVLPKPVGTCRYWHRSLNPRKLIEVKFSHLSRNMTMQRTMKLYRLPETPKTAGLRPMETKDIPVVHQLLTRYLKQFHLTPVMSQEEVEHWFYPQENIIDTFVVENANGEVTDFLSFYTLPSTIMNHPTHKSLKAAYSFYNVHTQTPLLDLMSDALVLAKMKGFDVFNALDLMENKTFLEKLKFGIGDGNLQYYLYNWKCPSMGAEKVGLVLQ
# Sequence of UniProt P55209 (P55209 whole entry, looked up): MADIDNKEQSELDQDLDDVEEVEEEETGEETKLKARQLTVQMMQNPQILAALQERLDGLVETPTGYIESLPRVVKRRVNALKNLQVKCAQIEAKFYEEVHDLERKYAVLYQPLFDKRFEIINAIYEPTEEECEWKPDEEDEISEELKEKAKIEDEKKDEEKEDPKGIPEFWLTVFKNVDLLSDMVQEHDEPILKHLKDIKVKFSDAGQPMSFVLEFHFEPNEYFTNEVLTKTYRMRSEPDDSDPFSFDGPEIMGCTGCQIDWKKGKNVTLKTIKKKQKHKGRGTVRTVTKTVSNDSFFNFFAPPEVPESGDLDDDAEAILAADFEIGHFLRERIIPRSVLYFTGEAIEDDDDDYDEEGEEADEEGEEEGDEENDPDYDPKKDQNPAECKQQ
# Sequence of UniProt P04181 (P04181 whole entry, looked up): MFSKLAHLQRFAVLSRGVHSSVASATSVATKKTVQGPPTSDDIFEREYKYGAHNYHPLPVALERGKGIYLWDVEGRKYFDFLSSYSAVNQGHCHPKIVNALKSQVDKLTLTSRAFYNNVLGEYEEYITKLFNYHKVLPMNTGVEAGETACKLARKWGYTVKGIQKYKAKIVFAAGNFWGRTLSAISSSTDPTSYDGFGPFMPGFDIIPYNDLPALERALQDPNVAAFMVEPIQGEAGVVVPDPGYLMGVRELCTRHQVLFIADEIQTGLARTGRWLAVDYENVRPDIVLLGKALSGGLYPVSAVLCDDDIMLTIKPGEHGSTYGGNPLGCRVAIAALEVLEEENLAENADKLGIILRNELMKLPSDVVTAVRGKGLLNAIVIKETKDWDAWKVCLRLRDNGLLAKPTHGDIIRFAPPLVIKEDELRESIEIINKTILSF
# Sequence of UniProt Q9NWU1 (Q9NWU1 whole entry, looked up): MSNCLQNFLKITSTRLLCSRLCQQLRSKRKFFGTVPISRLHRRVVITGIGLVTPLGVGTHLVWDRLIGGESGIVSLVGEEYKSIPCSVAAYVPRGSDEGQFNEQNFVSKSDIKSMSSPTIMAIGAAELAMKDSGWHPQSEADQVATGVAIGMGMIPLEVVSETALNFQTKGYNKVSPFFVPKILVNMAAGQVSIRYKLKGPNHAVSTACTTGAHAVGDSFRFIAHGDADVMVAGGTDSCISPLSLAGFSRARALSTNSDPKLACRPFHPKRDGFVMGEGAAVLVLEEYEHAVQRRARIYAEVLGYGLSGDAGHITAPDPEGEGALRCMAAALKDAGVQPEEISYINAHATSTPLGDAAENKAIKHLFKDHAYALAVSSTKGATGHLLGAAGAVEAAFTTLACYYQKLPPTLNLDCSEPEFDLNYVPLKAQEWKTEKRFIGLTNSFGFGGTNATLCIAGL
Target,log2 fold change (saracatinib),log2 fold change (sotrastaurin),log2 fold change (alvocidib),log2 fold change (Tubastatin A),log2 fold change [1],log2 fold change (defactinib),log2 fold change (rucaparib),log2 fold change [2],log2 fold change (encorafenib),log2 fold change [3],log2 fold change [4],log2 fold change (filanesib),log2 fold change (zotarolimus),log2 fold change (idasanutlin),log2 fold change (alisertib),log2 fold change [5],log2 fold change (gefitinib),log2 fold change [6],log2 fold change (lapatinib),log2 fold change (pictilisib)
NOP2 isoform 4 (UniProt P46087),-0.09,-0.007,0.574,0.079,0.064,1.26 (active),0.673,0.115,0.238,-0.024,-0.053,0.651,0.118,0.419,-0.065,0.375,-0.065,-0.118,0.456,-0.039
MRPS10 (UniProt P82664),-0.029,-0.076,-0.007,0.035,-0.034,-0.071,0.006,0.097,0.014,-0.055,-0.041,0.045,0.08,-0.088,-0.014,-0.017,-0.042,0.012,0.069,-0.112
MRPS6 (UniProt P82932),-0.197,-0.058,-0.036,0.011,-0.003,-0.023,0.056,0.092,0.016,-0.126,0.204,-0.019,0.038,-0.275 (active),0.029,0.012,-0.051,-0.081,0.035,-0.003
OAT (UniProt P04181),-0.002,-0.016,-0.125,0.013,0.084,-0.058,-0.047,-0.04,-0.061,0.024,-0.028,-0.183,0.03,-0.054,-0.025,-0.095,0.011,0.004,-0.076,0.12
NMT1 (UniProt P30419),-0.046,0.019,0.001,-0.029,-0.003,0.015,-0.009,0.013,-0.002,0.024,-0.023,-0.005,0.042,-0.015,-0.056,-0.009,-0.044,0.018,0.03,0.029
MT-ATP6 (UniProt P00846),0.253,-0.059,-0.058,0.122,-0.018,-0.095,0.06,-0.176,0.016,0.05,-0.018,-0.036,-0.022,-0.084,-0.05,0.133,0.05,0.055,-0.105,0.208
NSMCE4A (UniProt Q9NXX6),0.109,0.015,-0.003,0.05,-0.112,-0.086,0,-0.114,-0.064,-0.002,0.033,0.049,0.019,0.017,-0.087,-0.018,0.181,-0.437 (active),0.034,-0.011
NCKAP1 isoform 2 (UniProt Q9Y2A7),0.02,-0.031,-0.06,0.027,0.006,-0.071,-0.022,0.019,0,-0.007,0.019,-0.042,0.025,-0.035,0.067,0.008,-0.009,-0.038,0.016,-0.049
NT5DC1 (UniProt Q5TFE4),-0.012,0.026,-0.049,0,0.115,-0.004,-0.057,-0.058,-0.029,0.037,0.016,-0.067,0.019,-0.122,-0.015,0.04,0.018,0.02,0.074,0.097
NCOA7 (UniProt Q8NI08),-0.05,-0.074,-0.052,-0.02,-0.011,-0.099,-0.029,-0.064,0.019,0.039,-0.043,-0.046,0.035,-0.034,-0.034,0.043,-0.014,0.014,0.01,-0.045
OXSM (UniProt Q9NWU1),0.095,0.067,-0.046,-0.01,0.038,-0.059,-0.018,-0.033,-0.007,-0.019,0.033,-0.014,-0.005,0.039,-0.131,-0.041,-0.001,0.025,0.007,0.057
NAP1L1 (UniProt P55209),0.042,-0.039,-0.045,-0.008,0.053,-0.008,0.039,-0.084,0.048,0.023,-0.001,0.08,0.078,0.053,-0.043,0.078,-0.002,-0.041,-0.005,0.107
